Source: PubChem
Rows were chosen to be rich in hits. Some 3.5% of all compounds tested hit in one or more screens of this group.
MITF inh: MITF inhibitors, primary screen, biochemical, AlphaScreen, human. AlphaScreen MITF homodimerization, bead proximity signal. inhibition, % at 2.6 µM. hit rate 0.91% among 650,000. AID 1259374, 2018; in the data active means inhibition above about 50%;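 further: 0% = vehicle wells with protein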
FBW7 activator: FBW7 E3 ligase activators, primary screen, biochemical, AlphaScreen, human | AlphaScreen FBW7–phospho-cyclin E peptide binding, activator screen | hit rate 0.13% among 650,000 | normalized activity (activation), % at 26.1 µM | AID 1259310, 2017 | F-box/WD repeat-containing protein 7 (Homo sapiens), Q969H0; in the data active means normalized activity above about 1.9%;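 further: purified mutant Fbw7 with reduced substrate affinity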
GPR151 activ: activators of human GPR151, primary screen, cell-based, PathHunter beta-arrestin, luminescence; PathHunter beta-arrestin GPR151 cells; hit rate 1% among 650,000; activation, % at 11.2 µM; AID 1508602, 2020; in the data active means activation above about 4.9%;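 further: 0% = median of compound wells and 100% = cells with positive control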
Target sequence (Q8TDV0 whole entry, looked up): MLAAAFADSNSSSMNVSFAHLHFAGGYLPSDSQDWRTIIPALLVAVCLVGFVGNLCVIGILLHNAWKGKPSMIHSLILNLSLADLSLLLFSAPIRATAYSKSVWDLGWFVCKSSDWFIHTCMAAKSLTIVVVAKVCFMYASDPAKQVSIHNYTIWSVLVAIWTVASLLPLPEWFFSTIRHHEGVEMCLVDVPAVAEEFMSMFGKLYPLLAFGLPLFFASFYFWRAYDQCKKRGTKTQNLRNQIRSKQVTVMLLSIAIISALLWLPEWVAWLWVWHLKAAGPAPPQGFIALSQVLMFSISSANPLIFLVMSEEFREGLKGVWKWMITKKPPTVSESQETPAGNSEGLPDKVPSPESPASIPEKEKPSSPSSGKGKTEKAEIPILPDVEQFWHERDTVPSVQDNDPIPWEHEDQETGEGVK
TEAD-YAP inh: TEAD-YAP interaction inhibition, primary screen, TEAD-YAP interaction inhibitor project, luminescence, HEK-TIYL cells | TEAD-Gal4/YAP UAS-luciferase luminescence | inhibition, % at 9.12 µM | hit rate 1.4% among 640,000; in the data active means inhibition above about 32%;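 further: 0% = median of test compound wells and 100% = reference inhibitor wells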
MITF confirm: MITF inhibitors, retest of hits, confirmation, biochemical, AlphaScreen, triplicate. shares compounds with MITF inh. AlphaScreen MITF homodimerization, biotin/His-MITF beads. inhibition, % at 2.6 µM. hit rate 16% among 4,700;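 active means inhibition above a cutoff derived from the DMSO control wells, cut at about 28% in these data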;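 further: 0% = MITF dimer wells with DMSO only; inhibitors lower the bead chemiluminescence by keeping MITF from dimerizing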
AS interf DR: AlphaScreen optical interference compounds, dose response, counter-screen, biochemical, HTS; hit rate 6% among 480; AlphaScreen optical interference counterscreen, cell-free; shares compounds with MITF inh; IC50, µM; call rule not given here
AlphaScreen intf2: AlphaScreen optical interference compounds, counter-screen for MITF inhibitor project, biochemical, triplicate. LysRS AlphaScreen counterscreen, signal interference. shares compounds with MITF inh. inhibition, % at 2.6 µM. hit rate 7.6% among 4,700;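 active means inhibition above a cutoff derived from the DMSO control wells, cut at about 30% in these data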
Starred values were filed as active, the others as inactive; i = inactive; x = no result given.

SMILES | MITF inh | FBW7 activator | GPR151 activ | TEAD-YAP inh | MITF confirm | AlphaScreen intf2 | others
O=C(CCc1ccccc1)N1CCN(Cc2ccc3c(c2)OCO3)CC1 | 6.0 | 0.0 | 0.4 | 3.9 | x | x
COc1ccc([N+](=O)[O-])cc1Nc1cnn(C23CC4CC(CC(C4)C2)C3)c(=O)c1Cl | 50.8* | 0.6 | -0.6 | -6.0 | 4.8 | 12.7
CC(c1ccccn1)N(CCN(C)C)C(=S)Nc1cccc(F)c1 (stereo not drawn) | 87.5* | -1.6 | 2.4 | 4.5 | 42.5* | 95.9*
Cc1cccc(OCC(O)CNCCCn2ccnc2)c1 (stereo not drawn) | 65.4* | 0.0 | -0.7 | 11.3 | 0.1 | 0.6
Cc1ccc(CN2CCc3nnc(CCNC(=O)Cc4ccc(F)cc4)n3CC2)cc1 | -9.8 | -0.1 | 3.9 | -2.8 | x | x
COCCNCCOCCOc1c(C)cc(C)cc1Cl | 53.4* | -0.1 | -0.4 | 5.8 | 3.6 | 12.3
Cn1c(=O)c2ccccc2n2c(SCC(=O)NC3CCCCC3)nnc12 | 72.6* | -0.1 | 1.0 | 3.5 | 2.3 | 15.1
c1ccc(CN2CCN(Cc3ccc4c(c3)OCO4)CC2)nc1 | 62.8* | 0.0 | 0.7 | -0.4 | -6.6 | -1.0
Clc1ccc(CCNc2ncnc3c2cnn3-c2ccc(Cl)cc2)cc1 | 8.8 | 0.1 | 0.3 | -0.1 | x | x
O=[N+]([O-])c1cccc(CN2CCN(S(=O)(=O)c3ccc(Cl)cc3)CC2)c1 | 64.1* | 0.1 | -0.8 | 2.7 | 13.0 | 15.6
COc1ccc(CN2CCC(C(=O)NC(C)c3ccccc3)CC2)c(OC)c1 (stereo not drawn) | 50.7* | 0.4 | -0.3 | 7.4 | 10.2 | 16.5
Cc1ccc(C)c(C(=O)Nc2ccccc2F)c1 | 83.6* | 0.1 | -1.2 | -3.9 | 13.5 | 7.2
O=c1[nH]cnc2nc(-c3ccco3)c(-c3ccco3)nc12 | 86.9* | -1.1 | 0.2 | 0.3 | 60.2* | 4.7 | AS interf DR=>7.63
O=C(O)c1cccc(S(=O)(=O)N2CCC(c3nc4ccc(Cl)cc4[nH]3)CC2)c1 | 69.1* | 0.0 | 1.9 | 7.9 | 10.1 | 16.5
O=C(NC1CC1)c1ccc(N2C(=O)C3C4c5ccccc5C(c5ccccc54)C3C2=O)cc1 (stereo not drawn) | -1.4 | 0.0 | -0.3 | -1.7 | x | x
CCOC(=O)c1c(-c2ccc(F)cc2)csc1NC(=O)CCN1CCN(CC)CC1 | 70.7* | 0.0 | 0.6 | -17.9 | 4.6 | -1.8
c1ccc(-c2ccc(OCCN3CCNCC3)cc2)cc1 | 55.5* | 0.2 | -2.5 | -21.6 | -9.0 | -2.5
CC(=O)N/C(=C\c1ccccc1)C(=O)OCC(=O)OC(C)(C)C | 53.9* | -0.1 | -0.4 | -7.7 | 13.8 | 12.3
Cc1ccc(N(O)S(=O)(=O)c2ccc(Cl)cc2)cc1 | 1.2 | 0.0 | 1.0 | 9.2 | x | x
Clc1ccc(Cl)c(-c2ccc(CNCCCN3CCOCC3)o2)c1 | 1.7 | -0.1 | 1.5 | -13.1 | x | x
O=C(Nc1nnc(-c2ccc(Cl)cc2)o1)c1cccc(C(F)(F)F)c1 | x | x | -0.5 | x | x | x
COc1cc(CN2CCN(Cc3ccc(F)cc3)CC2)cc(OC)c1OC | 83.6* | -0.1 | 1.0 | -2.3 | 13.1 | 10.5
Cc1ccc(OCCN2CCC(C)CC2)c([N+](=O)[O-])c1 | 64.1* | 0.0 | -1.0 | -10.2 | -2.3 | 4.2
CC1CCN(CC(=O)Nc2ccc(N3CCCC3)cc2)CC1 | 54.9* | -0.2 | -0.5 | -6.7 | 13.1 | 13.3
O=C(NC1CCCCC1)N1CCN2C(=O)[C@H]3CCCN3C(=O)[C@H]2C1 | 78.8* | 0.4 | -0.1 | -0.5 | 73.2* | 0.8 | AS interf DR=>6.48
SMILES | MITF inh | FBW7 activator | GPR151 activ | TEAD-YAP inh | MITF confirm | AlphaScreen intf2 | others
CCN1CCCC1CNC(=O)CSCc1cnn(-c2ccccc2)c1-n1cccc1 (stereo not drawn) | 4.5 | -0.2 | -0.9 | 2.2 | x | x
O=C1CCC(CCNCCOc2ccc(F)cc2)N1Cc1cccc(-n2cccn2)c1 (stereo not drawn) | -0.1 | -0.2 | 2.5 | 2.6 | x | x
CCN(CC)C(=O)C1CCCN(Cc2ccc(C(F)(F)F)cc2)C1 (stereo not drawn) | 53.3* | 0.0 | 0.3 | 14.5 | -2.4 | -1.6
CCN(CC)P(=O)(C(Cl)=C(N(C)C)N(C)C)N(CC)CC | -0.8 | 0.1 | -1.1 | -4.3 | x | x
Cc1ccc(S(=O)(=O)N(C)c2ccc(C(=O)NCCSC(C)(C)C)cc2)cc1 | -12.4 | 0.1 | -0.6 | 0.0 | x | x
O=C(C(=O)N1CCN(Cc2ccc3c(c2)OCO3)CC1)N1CCN(Cc2ccc3c(c2)OCO3)CC1 | -11.3 | 0.8 | -2.0 | 1.6 | x | x
OC(CNCCCn1ccnc1)COc1cccc2ccccc12 (stereo not drawn) | 83.6* | -0.1 | -0.6 | 12.1 | 18.0 | 17.4
Cc1ccc(NC(=O)CSc2nnc(NC(=O)c3ccccc3[N+](=O)[O-])s2)cc1 | -16.6 | 0.0 | -3.9 | -31.8 | x | x
NC(=O)n1c(CCC(=O)O)nc2sc3c(c2c1=O)CCC3 | 77.7* | -0.3 | -0.4 | -9.7 | 72.7* | -7.3 | AS interf DR=>6.75
O=C(Nc1cc(C(F)(F)F)ccc1Cl)c1nn2c(C(F)(F)F)cc(-c3ccccc3)nc2c1Cl | 64.8* | 0.2 | -0.9 | -0.8 | -0.7 | -0.9
CCCc1[nH]n(-c2ccc(F)cc2)c(=O)c1C=Nc1cc(C(=O)OC)ccc1C(=O)OC | -0.5 | -0.2 | -1.1 | -4.4 | x | x
COC(C)(C)C(=O)C(CC(C)C(C)=O)C(=O)C(C)C (stereo not drawn) | i | -0.2 | -0.5 | -1.0 | x | x
CCOC(=O)c1ccc(N2C(=O)C(=O)/C(=C(\O)c3ccc(OC)cc3)C2c2ccccc2[N+](=O)[O-])cc1 (stereo not drawn) | 52.2* | 0.4 | -4.9 | -20.2 | 12.3 | 11.2
Brc1cccc(OCCCCn2cncn2)c1 | 62.3* | -0.4 | -0.9 | -3.4 | 8.6 | 13.2
COC(=O)c1ccc(NC(=O)C(C)NS(=O)(=O)c2cc(Cl)ccc2Cl)cc1 (stereo not drawn) | 6.1 | 0.1 | -1.1 | 2.9 | x | x
Cn1c2ccc(F)cc2c2nnc(SCC(=O)NCc3ccco3)nc21 | 2.1 | 0.0 | -0.2 | -3.7 | x | x
COc1ccc(CN2CCN(C(=O)c3ccncc3)CC2)c(OC)c1OC | 51.3* | 0.1 | -0.9 | -7.7 | -2.2 | -4.5
O=S(=O)(c1cccc(Cl)c1)N1CCC(c2nc3ccccc3[nH]2)CC1 | -7.6 | -0.2 | -0.4 | 17.8 | x | x
c1ccc(CN2CCC(N3CCN(C4CCCCC4)CC3)CC2)cc1 | 29.9 | 0.2 | 1.4 | 5.0 | x | x
COc1ccc(C2CC(=O)C3=C(C2)NC(C)=C(C(=O)OC(C)C)C3c2ccccc2Br)cc1OC (stereo not drawn) | -4.9 | 0.3 | -0.2 | 8.6 | x | x
CCCC(=O)Nc1nnc(S(=O)(=O)N(CC)c2ccc(Cl)cc2)s1 | 6.1 | -0.1 | -0.5 | 10.9 | x | x
Cn1c(N2CCCCC2)nc2c1c(=O)n(Cc1ccccc1Cl)c(=O)n2C | -7.3 | 0.2 | -0.8 | -4.6 | x | x
O=C(CSc1ccc2ccccc2n1)NNC(=O)c1ccc(Cl)cc1 | -2.9 | 0.0 | 0.2 | 5.0 | x | x
